Shown are actives, neighbours in structure and some others; about 7.3% of the full set was active somewhere.
NPC1 prom act: qHTS Assay for NPC1 Promoter Activators. Huh7 NPC1 promoter luciferase reporter, 24 h. Potency, µM (titrated, usually from 9.22 µM), actives largely listed as activators. 320,000 tested, 2.4% active. AID 485313, 2010; note: nearly all actives have a fitted effect of over 60% in size
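Stable NPC1-promoter luciferase Huh7 line; cpd (DMSO) 24 h, 37 °C, 5% CO2; Amplite luciferase reagent 10 min RT; luminescence readout. qHTS format.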
Luc counter: Counterscreen for Luciferase (Kinase-Glo TM) Inhibition; Potency, µM (highest dose often 38.3 µM), usual class: inhibitors; Kinase-Glo luciferase, ATP luminescence, 8 min; 200,000 tested, 0.28% active; note: nearly all actives have a fitted effect of over 60% in size
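Recombinant Kinase-Glo luciferase, 10 uM ATP (linear range), luciferin; imidazole pH 7.2 / KCl / MgCl2 / Tween / BSA buffer; 8 min RT; luminescence.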
SMN2 splice enh: qHTS Assay for Enhancers of SMN2 Splice Variant Expression; HEK293 SMN2-luciferase splicing reporter, luminescence, 30-36 h; Potency, µM (series often up to 46.1 µM), most hits filed as activators; AID 1458, 2008; 210,000 tested, 2.8% active; note: nearly all actives have a fitted effect of over 55% in size
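HEK293 cells carry an SMN2 […]–luciferase reporter in which exon 7 inclusion puts luciferase in frame. Cells were plated 10-12 h before compound addition, then incubated 30-36 h at 37C. ONE-Glo luminescence was read; sodium butyrate at 4.5 mM final served as control.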
Rab9 prom act: qHTS Assay for Rab9 Promoter Activators | Huh7 Rab9 promoter-luciferase reporter, luminescence, 24 h | Potency, µM (titrated, usually from 9.22 µM), actives largely listed as activators | 320,000 tested, 2.8% active; note: nearly all actives have a fitted effect of over 60% in size
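Quantitative HTS format; Huh7 Rab9-luciferase reporter cells (1500/well) receive compound 2 h post-plating, incubate 24 h at 37 °C, then get luciferase reagent for 10 min before luminescence reading.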
FLuc counter: qHTS profiling assay for firefly luciferase inhibitor/activator using purifed enzyme and Km concentrations of substrates (counterscreen for miR-21 project); Potency, µM (series often up to 57.5 µM), actives largely listed as inhibitors; 360,000 tested, 6.9% active; purified FLuc, Km substrates, luminescence inhibition; note: nearly all actives have a fitted effect of over 55% in size
Target sequence (P08659 whole entry, looked up): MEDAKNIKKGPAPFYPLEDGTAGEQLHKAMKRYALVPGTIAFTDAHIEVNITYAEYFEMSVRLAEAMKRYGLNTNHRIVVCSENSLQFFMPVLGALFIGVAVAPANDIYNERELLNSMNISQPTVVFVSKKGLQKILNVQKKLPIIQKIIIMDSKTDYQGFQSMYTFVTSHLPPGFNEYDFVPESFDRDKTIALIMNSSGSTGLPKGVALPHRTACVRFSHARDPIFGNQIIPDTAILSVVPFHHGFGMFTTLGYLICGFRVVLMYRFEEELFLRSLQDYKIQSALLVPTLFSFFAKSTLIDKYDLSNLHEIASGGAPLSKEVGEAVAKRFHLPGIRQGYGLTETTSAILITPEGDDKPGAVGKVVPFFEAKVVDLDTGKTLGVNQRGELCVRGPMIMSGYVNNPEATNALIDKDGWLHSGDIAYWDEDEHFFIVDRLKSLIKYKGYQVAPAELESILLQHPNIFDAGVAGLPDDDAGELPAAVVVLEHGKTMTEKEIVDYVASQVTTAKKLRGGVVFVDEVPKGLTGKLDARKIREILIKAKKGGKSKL
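Biochemical qHTS of compounds, final roughly 60 µM downward over six points, against 10 nM purified firefly luciferase using Km concentrations of substrates (10 uM D-luciferin, 10 uM ATP) in Tris acetate pH 7.5 buffer; luminescence output.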
Hits are given with their value; i = inactive; ? = inconclusive; nt = not tested or not shown; [ ] = dose if it differs, or a comment. Calls come from the whole dose curve; as a rule, active = well fitted curve in the direction sought with a large enough effect; inconclusive = small, poorly fitted or top-dose-only effect, or another doubt; inactive = no such curve, though single readings can be large; an effect the other way counts as inactive or inconclusive.

SMILES	NPC1 prom act	Luc counter	SMN2 splice enh	Rab9 prom act	FLuc counter
CCc1c(C)sc2c1CCN(C(=O)Nc1cc(C)ccc1C)C2c1ccc(OC)cc1 (stereo not given)	nt	nt	nt	nt	i
COc1cc2sc(NC(=O)c3ccco3)nc2cc1Cl	0.71µM	nt	nt	0.56µM	?
COc1ccc(-c2cn3c(n2)sc2cc(C(=O)Nc4cc(Cl)ccc4C)ccc23)cc1	nt	nt	nt	nt	i
Cc1ccc(-n2c(=O)c3c(c4cc(C)ccc4n3C)n(CC(=O)c3ccc(Cl)cc3)c2=O)cc1	nt	nt	nt	nt	i
N#Cc1c(NC(=O)C(F)(F)F)sc2c3c(=O)c4ccccc4c(=O)c=3oc3ccccc3c12	nt	i[7.66 µM]	i[9.22 µM]	nt	nt
CCCOC(=O)CSc1nnc(-c2ccc(Cl)cc2Cl)o1	i	i	i	i	15µM
Cc1c(C(=O)Nc2ccccc2[N+](=O)[O-])csc1-c1ccccc1	3.2µM	nt	nt	2.8µM	1.2µM
CC(/C=N/NC(=O)c1c(Br)cnn1C)=C\c1ccccc1	i	i	i	i	17µM
CCc1ccc(CNc2ccc3c(c2)ncn3C(C)(C)C)cc1	3.2µM	nt	16µM	4µM	6µM
Nn1c(SCC(=O)Nc2ccc3c(c2)OCO3)nnc1C1CC1	i	i	i	i	i
CN(C)S(=O)(=O)c1ccc(C(=O)Nc2ccc(OCC(=O)N3CCOCC3)cc2)cc1	i	i	i	i	15µM
COc1ccc(C)cc1NC(=S)NNC(=O)c1c(Br)cnn1C	i	i	i	i	27µM
COC(=O)Nc1nc2c(s1)CCCC2	i	i	i	i	i
COC(=O)c1cc(NC(=O)/C=C/c2ccccc2)ccc1O	?	i	nt	?	11µM
Cc1c(NC(=O)c2ccc3c(c2)OCO3)cccc1-c1nc2ccccc2s1	i	i	i	i	3.4µM
COc1ccccc1Nc1nc(Cl)nc(NC(C)(C)C)n1	i	i	i	i	?
CCOc1cc(C(=O)Nc2cccc(-c3nc4ccccc4o3)c2)cc(OCC)c1OCC	nt	nt	i	nt	i
COc1ccc(NC(=O)CCc2c(C)nn(-c3ccc(N4CCCCC4)nn3)c2C)cc1Cl	nt	nt	nt	nt	2.1µM
O=C(Nc1ccc2ccccc2c1)c1ccc(Cl)cc1Cl	0.22µM	nt	nt	0.4µM	0.34µM
O=C(/C=C/c1ccc([N+](=O)[O-])cc1)/C=C/c1ccco1	i	nt	nt	i	4.3µM
O=C(CN1CCc2ccccc21)Nc1ccc2c(c1)OCCCO2	?	nt	nt	?	12µM
c1ccc(-c2nnc(CN3CCN(c4ccccn4)CC3)o2)cc1	nt	nt	i	nt	i
CCn1c2ccccc2c2nnc(SCC(=O)Nc3c(C)n(C)n(-c4ccccc4)c3=O)nc21	i	i	i	i	i
CN(C1CCCCC1)S(=O)(=O)c1ccc2c(c1)c(=O)c(C(=O)NCc1ccc(Cl)cc1)cn2C	nt	nt	i	nt	i
Oc1ccc(/C=N/Nc2ccc(Cl)nn2)cc1O	i	nt	nt	i	?
SMILES	NPC1 prom act	Luc counter	SMN2 splice enh	Rab9 prom act	FLuc counter
CCN(CC)C(=O)c1c(NC(=O)c2cccc(C)c2)sc2c1CCC(C)C2 (stereo not given)	nt	nt	i	nt	16.9µM
CC1=CC(=C(C#N)c2nc3ccccc3s2)C=C(C)N1Cc1ccco1	i	i	i	i	4.8µM
Cc1ccc(-n2[nH]c(C)c(C=NC34CN5CN(CN(C5)C3)C4)c2=O)cc1C	nt	i	i	nt	i
C#CCSc1ncc(-c2ccccc2)cn1	i	i	i	?	?
CCOc1ccc(-c2nc(-c3cccs3)c(CC(=O)O)s2)cc1OC	i	i	i	?	3µM
CC(=O)c1cc(NC(=O)c2ccccc2)c(=O)oc1C	i	i	i	i	i
O=C(N/N=C\c1ccncc1)c1ccc(Cl)s1	i	nt	nt	i	17µM
CCCSCCCNC(=O)CN1C(=O)COc2ccc(S(=O)(=O)N3CCCCCC3)cc21	nt	nt	i	nt	i
COc1ccc(/C=C/c2noc(-c3ccccc3O)n2)cc1	?	?	i	i	3.79µM
Cc1cc(-c2ccc(C)c(S(=O)(=O)N3CCCC(C)C3)c2)on1 (stereo not given)	nt	nt	nt	nt	i
CN1N=C(C(=O)N2CCc3c([nH]c4ccccc34)C2c2ccccc2Cl)CCC1=O (stereo not given)	i	i	nt	5.01µM	15.1µM
Cc1cc(C(=O)Nc2sc3c(c2C#N)CCCCC3)cs1	?	i	11µM	1.1µM	0.95µM
CCN1CCN(C(=O)c2cc3cc([N+](=O)[O-])ccc3oc2=O)CC1	i	i	i	i	i
CCOc1ccc(-c2cn3c(n2)sc2cc(C(=O)NCCc4ccc(OC)c(OC)c4)ccc23)cc1	nt	nt	i	nt	?
CC(=O)c1cccc(Nc2ccc(-c3ccccc3F)nn2)c1	2.8µM	i	11µM	2.2µM	5.4µM
COc1ccc(CNCCCSc2nnnn2-c2ccccc2)cc1	nt	nt	nt	nt	i
Cc1ccc(-n2c(C)c(C)c3c(NCCCO)ncnc32)cc1	2.8µM	nt	nt	2.5µM	19µM
COc1ccc(C(=O)O)cc1NC(=S)NC(=O)/C=C/c1ccc(C(C)C)cc1	i	nt	nt	i	10.7µM
O=C(CCl)Nc1cccc(Oc2cnccn2)c1	i	nt	nt	i	i
COc1ccc(C(=O)Nc2ccccc2NC(=O)c2ccco2)cc1OC	i	i	i	i	i
O=C(N/N=C/c1cccs1)c1c[nH]c2ccccc12	3.2µM	i	11µM	2.8µM	6µM
O=C(NCCc1ccccc1)c1cccnc1	?	i	?	3.16µM	?
CCc1ccccc1NC(=O)Cn1c(=O)n(CC(=O)NCCc2ccccc2)c(=O)c2ccccc21	nt	nt	?	nt	i
Cc1cccc(-n2ncc3c(Nc4ccc(Oc5ccc(Cl)cc5)cc4)ncnc32)c1	nt	nt	nt	nt	i
COC(=O)c1ccc(Cn2c(SCc3cccc(C)c3)nc3ccncc32)cc1	nt	nt	i	nt	i
SMILES	NPC1 prom act	Luc counter	SMN2 splice enh	Rab9 prom act	FLuc counter
Cc1ccc(C(=O)Nc2nc3ccccc3c(=O)s2)cc1	?	i	?	1.3µM	0.76µM
CCCc1cc(=O)n2[nH]c(-c3ccc(Br)cc3)cc2n1	?	i	11µM	3.5µM	?
O=C(NC(=O)N1CCN(c2ccccc2)CC1)c1ccc(Cl)cc1	i	i	13µM	i	27µM
CCOc1ccc(-c2nn(-c3ccccc3)cc2C2NC(=O)NC(C)=C2C(=O)OC(C)C)cc1C (stereo not given)	nt	nt	i	nt	i
COc1ccc(C(=O)Nc2nccs2)cc1OC	i	i	7.08µM	?	?
CCOc1ccccc1NC(=O)CN1C(=O)CC(c2ccc(C)c(C)c2)=Nc2ccccc21	nt	nt	nt	nt	26.9µM
C=CCN(C(=O)CSC1=NC(=O)CN1C(C)=O)c1nc(C)c(-c2ccccc2)s1	i	i	?	i	6.7µM
COc1ccccc1Cc1nc2ccccc2nc1SCC(=O)Nc1cccc(Cl)c1C	nt	nt	nt	nt	i
CN(C)/C=C/C(=O)c1cnc(-c2ccccc2Cl)s1	2µM	i	13µM	1.3µM	9.5µM
Cc1c(C(=O)Nc2ccccn2)oc2ccccc12	?	i	25.1µM	?	4.26µM
Fc1ccc(-c2cc(-c3nc(-c4cccc(Cl)c4)no3)[nH]n2)cc1	nt	nt	nt	nt	i
Cn1cc(-c2cc3n(n2)CCC(=O)N3CC(=O)O)c2ccccc21	nt	nt	i	nt	i
O=c1c(-c2ccc(O)cc2)coc2cc(OC3OC(CO)C(O)C(O)C3O)cc(O)c12 (stereo not given)	?	i	?	?	24µM
O=C1O[C@@H]([C@H](O)[C@H](O)[C@H](O)CO)[C@@H](O)[C@@H]1O	nt	i[7.66 µM]	i[9.22 µM]	nt	nt
c1ccc(-c2csc(N3CCN(c4ccccn4)CC3)n2)cc1	?	i	i	?	11µM

High-throughput results: PubChem BioAssay, National Center for Advancing Translational Sciences (NCATS)
